# Hits are enriched below; roughly 2.2% of the tested compounds scored in any of these assays.
# GC-A act = GC-A (human) enzyme activation. P16066. HEK293 GC-A cells, cGMP TR-FRET, EC30 ANP; 0% at EC30 ANP, 100% saturating ANP. activation, % at 10 µM. hit rate 0.14% among 370,000; in the data active = activation above about 40%
# PfM18AAP inh-1 = PfM18AAP enzyme inhibition; AID 1822; hit rate 1.2% among 290,000; inhibition, % at 7.35 µM; recombinant PfM18AAP, H-Glu-NHMec fluorogenic cleavage;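 active = inhibition above the campaign mean inhibition over all tested compounds plus 3 SD, cut at about 28% in these data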
# PLC-gamma1 inh = blocks human PLC-gamma1 enzyme activity | P19174 | purified PLC-gamma1, fluorogenic substrate, fluorescence | inhibition, % at 12.2 µM | hit rate 0.84% among 370,000; in the data active = inhibition above about 9.5%
# GC-B act = GC-B (human) receptor activation. P20594. HEK293-GC-B cells, CNP EC30, cGMP TR-FRET; 0% at EC30 CNP, 100% saturating CNP. activation, % at 10 µM. hit rate 0.11% among 370,000;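 active = activation at 10 µM reaching about 35% in either raw or pattern-adjusted values, limit read from the data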
# PLC-beta3 inh = inhibitors of human phospholipase C beta3; Q01970; Purified PLC-beta3, fluorogenic substrate, fluorescence; inhibition, % at 12.2 µM; hit rate 0.18% among 370,000; AID 720704; in the data active = inhibition above about 11%
# Rce1 inhib = blocks yeast Ras-converting enzyme | yeast membranes, quenched prenylated peptide cleavage fluorescence | calls only | hit rate 0.27% among 290,000 | AID 2563;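 active = fall in fluorescence gain of 50% or more versus controls, with final raw signal at or below 3038400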
# PfM18AAP inh-2 = PfM18AAP inhibition, confirmation; shares compounds with PfM18AAP inh-1; recombinant PfM18AAP, H-Glu-NHMec fluorogenic cleavage; inhibition, % at 7.35 µM; hit rate 28% among 2,400; AID 2170;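 active = mean inhibition over replicate wells above the hit cutoff set for the earlier primary screen, cut at about 29% in these data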
# CTSL1 confirm = counter-screen for PFM18AAP inhibitors: confirmation of human cathepsin L inhibitors; purified cathepsin L1, Z-Leu-Arg-MCA fluorescence; AID 2178; shares compounds with PfM18AAP inh-1; inhibition, % at 5.96 µM; 2,400 tested, under 10 active;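 active = average inhibition across replicates above the hit cutoff set in the earlier primary screen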
# Hits are given with their value; n = inactive; x = not tested or not shown; + = active, no number.
SMILES,GC-A act,PfM18AAP inh-1,PLC-gamma1 inh,GC-B act,PLC-beta3 inh,Rce1 inhib,others
NS(=O)(=O)c1ccc(NC(=S)NCc2ccc(Cl)cc2)cc1,n,35.1,n,n,n,n,PfM18AAP inh-2=n;CTSL1 confirm=n
O=C(NCCc1ccccc1)OCc1cn(Cc2ccc(C(F)(F)F)cc2)nn1,n,x,n,n,n,x,
COc1ccc(OC)c(-c2c3cc(O)c(=O)cc-3oc3cc(O)c(O)cc23)c1,x,45,x,x,x,x,PfM18AAP inh-2=n;CTSL1 confirm=n
Cc1ccc(S(=O)(=O)NNc2nnc(C)c(=O)[nH]2)cc1,n,74,n,n,n,x,PfM18AAP inh-2=39;CTSL1 confirm=n
N#C/C(=C\c1coc2ccccc2c1=O)C(N)=S,n,n,n,n,n,n,
O=C(CCc1ccc(O)c(O)c1)N/N=C/c1cc2c(cc1[N+](=O)[O-])OCO2,n,76,n,n,n,n,PfM18AAP inh-2=51;CTSL1 confirm=n
O=[N+]([O-])c1ccc(N2CCN(c3ccc(O)cc3)CC2)cn1,n,40.5,n,n,n,n,PfM18AAP inh-2=n;CTSL1 confirm=n
NCCc1ccc(O)c(O)c1,n,72.7,n,n,n,n,PfM18AAP inh-2=66.1;CTSL1 confirm=n
COc1ccc(-n2c(Cn3nnc4ccccc43)n[nH]c2=S)cc1,n,38,n,n,n,n,PfM18AAP inh-2=n;CTSL1 confirm=n
CCOc1ccccc1NC(=O)Nn1cnnc1,n,60,n,n,n,n,PfM18AAP inh-2=44;CTSL1 confirm=n
NS(=O)(=O)c1ccc(CCNC(=O)c2ccc[nH]c2=S)cc1,n,42.9,n,n,n,n,PfM18AAP inh-2=n;CTSL1 confirm=n
CCCNC(=O)Cn1sc2nc(C)cc(C)c2c1=O,n,58.1,n,n,n,n,PfM18AAP inh-2=30.4;CTSL1 confirm=n
CCOC(=O)C1CCN(C(=O)C(C)(C)NC(=O)Nc2ccc(OC)c(Cl)c2)CC1,n,x,n,n,n,x,
Cc1nnc(NNS(=O)(=O)c2ccc(Cl)cc2)[nH]c1=O,n,72,n,n,n,n,PfM18AAP inh-2=60;CTSL1 confirm=n
CC(=O)N(C)c1ccc(N=Nc2c(C)[nH]n(C(N)=S)c2=O)cc1,n,n,n,n,n,n,
Cc1cccc(C)c1OCC(=O)N/N=C/c1cc2c(cc1[N+](=O)[O-])OCO2,n,n,n,n,n,n,
CC(=O)c1ccc(NC(=S)NCCc2ccc(S(N)(=O)=O)cc2)cc1,n,n,n,n,n,n,
C=CCNC(=S)NNC(=O)c1cc(O)ccc1O,n,39.0,n,n,n,n,PfM18AAP inh-2=28.9;CTSL1 confirm=n
Cc1cc(C)nc(SCCc2ccncc2)n1,n,50,n,n,n,n,PfM18AAP inh-2=n;CTSL1 confirm=n
O=C(CSc1ncn[nH]1)N1N=C(c2ccc(Cl)cc2)CC1c1ccco1 (stereo not given),n,42,n,n,n,n,PfM18AAP inh-2=n;CTSL1 confirm=n
CC(C)(C)c1ccc(O)c(N=Cc2cc3c(cc2[N+](=O)[O-])OCO3)c1,n,36,n,n,n,n,PfM18AAP inh-2=90;CTSL1 confirm=n
O=C(Nc1ccccc1)Nc1ccc(F)c([N+](=O)[O-])c1,n,n,n,n,n,n,
COc1ccc(C(=O)NN2CCCCC2)cc1OC,n,n,n,n,n,n,
CC/C(Cc1ccccc1)=N\NC(=O)c1cc([N+](=O)[O-])cc([N+](=O)[O-])c1,n,41.3,n,n,n,x,PfM18AAP inh-2=n;CTSL1 confirm=n
CCOC(=O)N1CCN(C(=O)C[C@H]2C(=O)N(CCCOC)C3=CCCCC[C@]32C(=O)OC)CC1,n,x,n,n,n,x,
SMILES,GC-A act,PfM18AAP inh-1,PLC-gamma1 inh,GC-B act,PLC-beta3 inh,Rce1 inhib,others
COc1cc(/C=N/Nc2ccc(C(=O)O)cc2)ccc1O,n,50.5,n,n,n,n,PfM18AAP inh-2=n;CTSL1 confirm=n
O=C(O)C1CC(c2ccccc2)=Nc2ccccc2S1 (stereo not given),n,n,n,n,n,n,
O=[N+]([O-])c1ccc(N/N=C\c2ccccc2OCc2ccccc2)cc1,n,n,n,n,n,n,
C=CCC(=O)N1CCCC(CCC(=O)NCc2ccccc2F)C1 (stereo not given),n,n,n,n,n,n,
NC(=O)c1ncn([C@@H]2O[C@H](C(=O)N[C@H](Cc3ccccc3)C(=O)N3CCN(c4ccc(Cl)cn4)CC3)[C@@H](O)[C@H]2O)n1,n,x,n,n,n,x,
COCCN(CCOC)Cc1c(O)ccc2c1O/C(=C\c1ccco1)C2=O,n,38,n,n,n,n,PfM18AAP inh-2=n;CTSL1 confirm=n
Cc1c(NC(=S)N/N=C/c2ccc(O)cc2)c(=O)n(-c2ccccc2)n1C,n,35,n,n,n,n,PfM18AAP inh-2=n;CTSL1 confirm=n
Cc1cccc(C)c1-n1c(C)cc(/C=N\Nc2ccc([N+](=O)[O-])cn2)c1C,n,51.2,n,n,n,n,PfM18AAP inh-2=n;CTSL1 confirm=n
Nc1[nH]c(C(=O)c2ccccc2)c(-c2cccc3ccccc23)c1C(=O)NC1CCCCC1,n,x,n,n,n,x,
CN(C)C(=S)Nc1nc2ccccc2s1,n,46,n,n,n,n,PfM18AAP inh-2=n;CTSL1 confirm=n
Nn1c(SCc2cccc3ccccc23)nnc1-c1cc(-c2ccc(F)cc2)n[nH]1,n,x,n,n,n,x,
COc1ccc(/C=N/Nc2nc3ccccc3o2)cc1O,n,50,n,n,n,n,PfM18AAP inh-2=n;CTSL1 confirm=n
CCCCCCNC(=O)C1CSCCS(=O)(=O)N1Cc1ccc(C)cc1 (stereo not given),n,x,n,n,n,x,
CCOC(=O)N1CCN(C(=O)C[C@@H]2C(=O)N(CCc3ccc(Cl)cc3)/C3=C/CCCCC[C@@]32C(=O)OCC)CC1,n,x,n,n,n,x,
CC1CC(C)CN(S(=O)(=O)c2ccc(C(C)(C)C)cc2)C1 (stereo not given),n,n,n,n,n,n,
CC12CC(NC(=O)N1c1cccc(C(=O)Nc3ncn[nH]3)c1)c1ccccc1O2 (stereo not given),n,42.8,n,n,n,n,PfM18AAP inh-2=50.4;CTSL1 confirm=n
Cc1nn(C)cc1C(=O)NNC(=S)Nc1ccccc1,n,n,n,n,n,n,
COC(=O)[C@H](C)NC(=O)C(Cc1ccc2c(c1)OCO2)NC(C)=O (stereo not given in full),n,x,n,n,n,x,
Cc1ccc2[nH]c3c(c2c1)CCC3=O,n,n,n,n,n,n,
Cc1cc2c(c(=O)o1)[C@@]1(C(=O)N(C)c3cc(Br)ccc31)C1=C(CCCC1=O)O2,n,x,n,n,n,x,
NC(=O)C1CCN(C(=O)COc2ccc(Nc3ccccc3)cc2)CC1,n,34,n,n,n,n,PfM18AAP inh-2=n;CTSL1 confirm=n
C=CCN1[C@H](Cc2ccccc2)COc2cccc(N3CCSCC3)c2S1(=O)=O,n,x,n,n,n,x,
Cc1occc1-c1nnc(SCC(=O)Nc2ccc3ncccc3c2)n1-c1ccccc1,n,x,n,n,n,x,
Cc1cccc(-c2cc3nc(C)cc(NCCCN(C)C)n3n2)c1,n,n,n,n,n,n,
COc1cc(/C=N/Nc2nc3ccccc3o2)cc(OC)c1O,n,43,n,n,n,n,PfM18AAP inh-2=n;CTSL1 confirm=n
Cc1nn(Cc2ccccc2)c(Cl)c1/C=N/NC(=O)c1cccnc1,n,n,n,n,n,n,
